Experimental data as given in PubChem BioAssay (NCATS).
Several values for one entry are separate records, joined by “and”; a condition that tells them apart may be missing. Identical values can stand only once. Values without a mark were called inactive. Records with an inconclusive call do not appear. Entries that show only a call come without a potency. Activity calls are given as the source filed them. Calls follow the shape of the dose curve; as a rule, active = well fitted curve in the direction sought with a large enough effect; inconclusive = small, poorly fitted or top-dose-only effect, or another doubt; inactive = no such curve, though single readings can be large; an effect the other way counts as inactive or inconclusive.

Assays:
[1] = tested on: Zika virus NS2B-NS3 protease (linked construct); experiment: Primary screen NINDS Rhodamine qHTS for Zika virus inhibitors (AID 1347160); also: nearly all actives have a fitted effect of over 55% in size
Summary of the method: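 Kinetic fluorescence (Ex 480 nm, Em 540 nm) over 15 min with 1.5 microM Rhodamine110 peptide and 25 nM linked protease.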

[2] = qHTS to identify inhibitors of the type 1 interferon - major histocompatibility complex class I in skeletal muscle: primary screen against the NCATS Mechanism Interrogation Plate v5.0 (MIPE) Libary (AID 1347411); also: nearly all actives have a fitted effect of over 65% in size; also: potency is read from the fitted curve at half-maximal effect
Summary of the method: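 Cells were genome-edited human myoblasts carrying a HiBit tag on endogenous HLA-B. They were treated with IFN-beta (4.0 ng/ml) and titrated compounds (top 46 uM) for 24 hrs before lytic HiBiT detection.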

[3] = Confirmatory screen NINDS Rhodamine qHTS for Zika virus inhibitors (AID 1347161); also: nearly all actives have a fitted effect of over 60% in size; also: potency is read from the fitted curve at half-maximal effect
Summary of the method: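 Aprotinin served as in-plate control. Conditions: 25 nM linked NS2B-NS3, pH 8.0 Tris buffer, titrated compounds, 15 min preincubation and 15 min reaction with 1.5 microM Rhod110 substrate at room temperature.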

[4] = Vero cells viability qHTS for Zika virus inhibitors (AID 1347167)
Summary of the method: (§1)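 Compounds were tested in concentration series on cells grown in DMEM containing 4% FBS. After 24 to 48 hours, cellular ATP was measured by luminescence with CellTiter Glo.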

[5] = HepG2 cells viability qHTS for Zika virus inhibitors (AID 1347168)
Summary of the method: as §1

[6] = qHTS to identify inhibitors of the type 1 interferon - major histocompatibility complex class I in skeletal muscle: primary screen against the NCATS LOPAC collection (AID 1347405);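 also: lytic HiBiT luminescence reporting HLA-B protein level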
Summary of the method: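 Cells: C25cl48 human myoblasts, HiBiT-tagged HLA-B*08:01, stimulated with IFN-beta 4.0 ng/ml. Compounds are titrated 1:4.3 over 7 points from 46 uM final and incubated 24 hrs; endogenous MHC class I is quantified by HiBiT lytic luminescence.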

[7] = qHTS to identify inhibitors of the type 1 interferon - major histocompatibility complex class I in skeletal muscle: primary screen against the NCATS Pharmaceutical Collection (AID 1347407);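 also: luminescence of HiBiT knocked into endogenous HLA-B as interferon-induced MHC class I level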
Summary of the method: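 Immortalized human myoblasts (C25cl48) with HiBiT knocked into endogenous HLA-B*08:01 were stimulated with 4.0 ng/ml IFN-beta and treated with compounds ([…] top 46 uM) for 24 hrs at 37 C. HiBiT lytic luminescence read.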

[8] = qHTS for inhibitors of adenylyl cyclases using a fission yeast platform: a pilot screen against the NCATS LOPAC library (AID 1347410)
Summary of the method: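 S. pombe CHP2027 (AC9-GNAS-PDE4D2) carrying PKA-repressed fbp1-GFP, incubated 18 h at 30C in EMM with LOPAC compounds at up to 57 uM. GFP gain-of-signal read by laser scanning cytometry; DMSO negative control.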

[9] = target: Protein phosphatase 1D (Homo sapiens) (UniProt O15297); experiment: RapidFire Mass Spectrometry qHTS Assay for Modulators of WT P53-Induced Phosphatase 1 (WIP1) (AID 1347424);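 also: amount of dephosphorylated VEPPL-S-QETFS peptide product formed by WIP1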; also: potency is read from the fitted curve at half-maximal effect
Summary of the method: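 10 nM WIP1 + cpd, 1 h RT; + 2 uM VEPPL-pS-QETFS, 5 min RT; stop 0.5% formic acid; labelled product standard 1 uM; RapidFire MS. Buffer 50 mM Tris pH 7.5, 30 mM MgCl2, 1 mM TCEP.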

[10] = target: Protein phosphatase 1D (Homo sapiens) (UniProt O15297); experiment: Rhodamine-PBP qHTS Assay for Modulators of WT P53-Induced Phosphatase 1 (WIP1) (AID 1347425)
Summary of the method: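 5 nM WIP1 + 10 uM Rh-PBP, 50 mM Tris pH 7.5, 30 mM MgCl2, 1 mM TCEP, 0.1 mM EGTA, BSA; cpds pinned, 1 hr RT; + 10 uM phosphopeptide; fluorescence 1-min reads x 11 min; delta = f1 - f0.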

[11] = Validation qHTS assay for inhibitors of Activation Induced Cytidine Deaminase (AID): UDG Counterscreen signal (AID 1347427)
Summary of the method: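 Counterscreen read of UDG activity (2 U/mL, 4/3x) in the FRET deamination format with AID (1 uM, 4/3x), DJC20/DJC23 substrates (250 nM, 4x), 4 h at room temperature. NaOH stop, fluorescence at 560 ex/665 em.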

[12] = target: Single-stranded DNA cytosine deaminase (Homo sapiens) (UniProt Q9GZX7); experiment: Validation qHTS assay for inhibitors of Activation Induced Cytidine Deaminase (AID): AID signal (AID 1347429)
Summary of the method: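 In this coupled qHTS, AID deaminates a FRET-labelled ssDNA substrate in the presence of UDG over 4 hr at room temperature. Compounds span up to 114 uM final.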

[13] = Primary qHTS for inhibitors of La Crosse Virus (LACV) - induced cell death in SH-SY5Y cells (AID 1508616);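 also: top concentration of the series differs between compounds; higher means more rescue of cells from virus-induced death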
Summary of the method: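 Readout was luminescence from ATPLite 1step added after a 6-day LACV infection (0.01 MOI) of SH-SY5Y cells that had received pin-transferred compound 24 hr after seeding.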

[14] = target: Calcium and integrin-binding protein 1 (Homo sapiens) (UniProt Q99828); experiment: Validation qHTS for Identification of Calcium Integrin Binding protein 1 (CIB1) Competitor (AID 1508618); also: potency is read from the fitted curve at half-maximal effect
Summary of the method: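 Displacement of FITC-alphaIIb peptide (100 nM) from CIB1-GST (1 uM) is monitored by polarization in quantitative HTS format; buffer carries 5 mM CaCl2 and 125 mM NaCl at pH 7.4, incubations are at room temperature.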

[15] = tested on: Zika virus NS2B-NS3 protease (linked); experiment: 384 well plate NINDS AMC confirmatory qHTS for Zika virus inhibitors (AID 1347163); also: potency is read from the fitted curve at half-maximal effect; nearly all actives have a fitted effect of over 50% in size
Summary of the method: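 Linked protease 5/30/60 nM final; cpds up to 1 mM final, ~15 min preinc. Substrate Ac-VKTGKR-AMC 30 microM final. RT, dark, 25 min; FI ex 355/em 460; normalized to no-enzyme/no-inhibitor ctrls.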

[16] = tested on: Zika virus NS2B-NS3 protease (linked construct); experiment: 384 well plate NINDS Rhodamine confirmatory qHTS for Zika virus inhibitors (AID 1347164);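 also: fluorescence from protease cleavage of Ac-LKRR-rhodamine 110 substrate; nearly all actives have a fitted effect of over 65% in size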; also: potency is read from the fitted curve at half-maximal effect
Summary of the method: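 Linked NS2B-NS3 protease (final 5, 30 or 60 nM) preincubated ~15 minutes with compounds, then 10 microM Ac-LKRR-Rhodamine 110 added. Fluorescence (485/538 nm) read after 25 minutes at room temperature, normalized to no-enzyme and no-inhibitor controls.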

[17] = Tertiary RLuc qRT-PCR qHTS assay for Zika virus inhibitors (AID 1347169); also: nearly all actives have a fitted effect of over 55% in size; also: potency is read from the fitted curve at half-maximal effect
Summary of the method: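 Vero cells (1,000/well) infected with recombinant ZIKV-RLuc (Cambodian) at MOI 1-2 after compound addition, 48-72 hrs at 37 degrees C. Live-cell Renilla luciferase substrate added; luminescence read after 1-1.5 hrs.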

[18] = target: Lysine-specific demethylase 5B (Homo sapiens) (UniProt Q9UGL1); experiment: Optimization screen for KDM5B Histone Demethylases FDH coupled qHTS against the LOPAC library (AID 1347166)
Summary of the method: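 KDM5BDeltaAP (200nM final) preincubated 10 min with compound, then 12.5uM H3K4Me3, 25uM a-ketoglutarate, ascorbate, Fe(II), NAD+ and FDH added; 50mM HEPES pH 7.5, 0.01% Tween-20. NADH fluorescence (340/450 nm) change over 30 min, room temperature.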

[19] = target: Calcium and integrin-binding protein 1 (Homo sapiens) (UniProt Q99828); experiment: Confirmatory qHTS for Identification of Calcium Integrin Binding Protein 1 (CIB1) Competitor (AID 1508617); also: potency is read from the fitted curve at half-maximal effect; nearly all actives have a fitted effect of over 65% in size
Summary of the method: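 Confirmatory qHTS measures displacement of a FITC-alphaIIb peptide (100 nM) from CIB1-GST (1 uM) by fluorescence polarization. Calcium-containing HEPES buffer, pH 7.4; two 15 min room-temperature incubations.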

Chain of Calcium and integrin-binding protein 1 (Homo sapiens) (Q99828 whole entry, looked up): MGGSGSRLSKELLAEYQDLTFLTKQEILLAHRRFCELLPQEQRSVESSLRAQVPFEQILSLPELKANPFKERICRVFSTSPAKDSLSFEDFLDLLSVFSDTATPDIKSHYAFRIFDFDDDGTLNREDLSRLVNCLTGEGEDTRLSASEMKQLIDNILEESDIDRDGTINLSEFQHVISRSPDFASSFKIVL
Chain of Lysine-specific demethylase 5B (Homo sapiens) (Q9UGL1 whole entry, looked up): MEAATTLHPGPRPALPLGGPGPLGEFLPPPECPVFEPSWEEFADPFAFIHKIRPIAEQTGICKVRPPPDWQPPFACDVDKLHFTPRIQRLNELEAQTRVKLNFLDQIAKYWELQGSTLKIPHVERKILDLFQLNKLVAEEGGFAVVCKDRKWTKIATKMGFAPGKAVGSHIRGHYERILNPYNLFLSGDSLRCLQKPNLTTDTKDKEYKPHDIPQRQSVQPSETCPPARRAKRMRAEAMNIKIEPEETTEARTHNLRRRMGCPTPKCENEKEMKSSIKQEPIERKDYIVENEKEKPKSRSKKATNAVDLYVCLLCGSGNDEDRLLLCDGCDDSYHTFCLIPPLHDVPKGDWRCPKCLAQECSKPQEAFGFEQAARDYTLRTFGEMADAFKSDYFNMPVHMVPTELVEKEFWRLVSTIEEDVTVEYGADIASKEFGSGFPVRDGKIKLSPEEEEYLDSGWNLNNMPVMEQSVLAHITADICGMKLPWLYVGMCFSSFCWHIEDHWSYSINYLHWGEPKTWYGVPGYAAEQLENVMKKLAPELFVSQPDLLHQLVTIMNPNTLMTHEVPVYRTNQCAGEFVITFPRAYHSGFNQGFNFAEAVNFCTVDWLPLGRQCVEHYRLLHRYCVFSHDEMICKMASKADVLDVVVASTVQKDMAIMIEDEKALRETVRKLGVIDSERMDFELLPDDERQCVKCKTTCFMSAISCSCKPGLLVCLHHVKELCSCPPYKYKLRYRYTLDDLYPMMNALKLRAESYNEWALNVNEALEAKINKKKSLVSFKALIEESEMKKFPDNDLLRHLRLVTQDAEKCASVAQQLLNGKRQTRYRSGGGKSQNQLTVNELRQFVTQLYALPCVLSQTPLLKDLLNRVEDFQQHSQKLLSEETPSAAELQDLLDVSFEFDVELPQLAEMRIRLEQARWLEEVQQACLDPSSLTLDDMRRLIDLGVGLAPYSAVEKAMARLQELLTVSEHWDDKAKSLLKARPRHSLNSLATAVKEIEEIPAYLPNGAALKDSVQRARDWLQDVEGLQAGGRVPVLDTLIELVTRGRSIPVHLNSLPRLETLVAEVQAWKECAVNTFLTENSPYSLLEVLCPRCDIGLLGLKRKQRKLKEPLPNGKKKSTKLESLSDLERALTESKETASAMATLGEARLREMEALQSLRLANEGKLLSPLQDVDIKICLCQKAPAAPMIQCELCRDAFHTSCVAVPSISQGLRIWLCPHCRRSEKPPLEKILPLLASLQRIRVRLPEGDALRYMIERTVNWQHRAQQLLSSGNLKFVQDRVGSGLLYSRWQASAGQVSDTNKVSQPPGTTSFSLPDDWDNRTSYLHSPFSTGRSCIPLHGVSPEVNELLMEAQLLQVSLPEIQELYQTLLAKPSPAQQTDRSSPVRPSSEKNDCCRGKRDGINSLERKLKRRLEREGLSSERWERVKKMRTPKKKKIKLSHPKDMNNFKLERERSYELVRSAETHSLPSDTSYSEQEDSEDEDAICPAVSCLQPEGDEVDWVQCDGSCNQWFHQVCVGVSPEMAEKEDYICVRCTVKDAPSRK
Chain of Single-stranded DNA cytosine deaminase (Homo sapiens) (Q9GZX7 whole entry, looked up): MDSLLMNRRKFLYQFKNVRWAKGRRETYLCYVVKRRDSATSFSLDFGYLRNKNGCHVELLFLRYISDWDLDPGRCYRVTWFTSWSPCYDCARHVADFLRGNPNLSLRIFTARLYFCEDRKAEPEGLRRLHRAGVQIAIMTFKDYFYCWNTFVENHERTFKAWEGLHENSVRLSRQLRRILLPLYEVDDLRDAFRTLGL
Chain of Protein phosphatase 1D (Homo sapiens) (O15297 whole entry, looked up): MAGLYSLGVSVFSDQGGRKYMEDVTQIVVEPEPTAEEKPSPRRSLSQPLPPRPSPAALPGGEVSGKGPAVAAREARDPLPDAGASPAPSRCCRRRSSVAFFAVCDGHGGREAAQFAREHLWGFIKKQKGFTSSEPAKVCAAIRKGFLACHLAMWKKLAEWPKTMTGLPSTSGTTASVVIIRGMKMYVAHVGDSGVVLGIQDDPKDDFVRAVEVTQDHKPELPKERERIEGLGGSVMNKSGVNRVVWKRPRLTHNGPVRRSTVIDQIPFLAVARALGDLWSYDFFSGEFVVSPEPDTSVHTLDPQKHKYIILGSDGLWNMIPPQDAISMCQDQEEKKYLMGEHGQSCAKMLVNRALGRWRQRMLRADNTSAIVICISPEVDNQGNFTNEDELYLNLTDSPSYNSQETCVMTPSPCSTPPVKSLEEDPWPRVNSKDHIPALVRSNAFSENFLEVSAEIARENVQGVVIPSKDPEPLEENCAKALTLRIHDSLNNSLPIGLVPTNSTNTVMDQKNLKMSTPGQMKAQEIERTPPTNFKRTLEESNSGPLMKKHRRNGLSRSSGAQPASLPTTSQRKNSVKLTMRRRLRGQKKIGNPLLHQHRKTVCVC

N#CC[C@H](C1CCCC1)n1cc(-c2ncnc3[nH]ccc23)cn1
Potency [1]: inactive
Potency [2]: inactive

O=c1n(CCCN2CCN(c3cccc(Cl)c3)CC2)nc2ccccn12
Potency [3]: inactive
outcome [4]: inactive
outcome [5]: inactive
Potency [6]: inactive
outcome [7]: inactive
outcome [8]: inactive
Potency [9]: inactive
outcome [10]: inactive
outcome [11]: inactive
Potency [12]: inactive
outcome [13]: inactive
Potency [14]: inactive

Cc1cc(Nc2nc(N[C@@H](C)c3ncc(F)cn3)ncc2Cl)n[nH]1
Potency [1]: inactive
Potency [2]: 1.04 µM (active)

COc1nc(-c2ccc3c(c2)OCO3)n(-c2ccc(NC(=O)CSc3ccccc3)cc2)n1
Potency [1]: inactive
Potency [2]: inactive

Cc1cc(SCc2sc(-c3ccc(C(F)(F)F)cc3)nc2C)ccc1OCC(=O)O
Potency [3]: 2.78 µM (active) and 3.12 µM (active)
Potency [15]: 2.82 µM (active)
Potency [16]: 2.82 µM (active)
outcome [4]: inactive
outcome [5]: inactive
Potency [17]: 14.7 µM (active)
Potency [2]: inactive

Cc1[nH]c(=O)c(C#N)cc1-c1ccc2nccn2c1
Potency [3]: inactive
outcome [18]: inactive
outcome [4]: inactive
outcome [5]: inactive
Potency [17]: inactive
Potency [6]: inactive
outcome [7]: inactive
outcome [8]: inactive
Potency [2]: inactive
Potency [9]: inactive
outcome [10]: inactive
outcome [11]: inactive
Potency [12]: inactive
outcome [13]: inactive
Potency [14]: inactive

CN(C)C(=O)c1ccc(S(=O)(=O)c2ccc(NC(=O)[C@@](C)(O)C(F)(F)F)c(Cl)c2)cc1
Potency [1]: inactive
Potency [2]: inactive

Cn1cnc([N+](=O)[O-])c1Sc1ncnc2nc[nH]c12
outcome [18]: inactive
outcome [4]: inactive
outcome [5]: inactive
Potency [17]: 26.9 µM (active)
Potency [6]: inactive
outcome [7]: inactive
outcome [8]: inactive
Potency [2]: inactive
Potency [9]: inactive
outcome [10]: inactive
outcome [11]: inactive
Potency [12]: inactive
outcome [13]: inactive
Potency [14]: inactive

CC(C)(C)NCC(O)c1ccc(O)c(CO)c1 (configuration not stated)
outcome [18]: inactive
Potency [6]: inactive
outcome [7]: inactive
outcome [8]: inactive
Potency [2]: inactive
Potency [9]: inactive
outcome [10]: inactive
outcome [11]: inactive
Potency [12]: inactive
outcome [13]: inactive
Potency [14]: inactive

CCn1cc(C(=O)O)c(=O)c2cc(F)c(N3CCNC(C)C3)c(F)c21 (configuration not stated)
Potency [3]: inactive
outcome [4]: inactive
outcome [5]: inactive
Potency [17]: inactive
Potency [6]: inactive
outcome [7]: inactive
outcome [8]: inactive
Potency [2]: inactive
Potency [9]: inactive
outcome [10]: inactive
outcome [11]: inactive
Potency [12]: inactive
outcome [13]: inactive
Potency [14]: inactive

NC(=O)c1cnccn1
outcome [18]: inactive
Potency [6]: inactive
outcome [7]: inactive
outcome [8]: inactive
Potency [2]: inactive
Potency [9]: inactive
outcome [10]: inactive
outcome [11]: inactive
Potency [12]: inactive
outcome [13]: inactive
Potency [14]: inactive

OC(CCN1CCCCC1)(c1ccccc1)C1CC2C=CC1C2 (configuration not stated)
outcome [18]: inactive
Potency [6]: inactive
outcome [7]: inactive
outcome [8]: inactive
Potency [2]: inactive
Potency [9]: inactive
outcome [10]: inactive
outcome [11]: inactive
Potency [12]: inactive
outcome [13]: inactive
Potency [14]: inactive

CNC[C@H](O)c1cccc(O)c1
outcome [18]: inactive
Potency [6]: inactive
outcome [7]: inactive
outcome [8]: inactive
Potency [2]: inactive
Potency [9]: inactive
outcome [10]: inactive
outcome [11]: inactive
Potency [12]: inactive
outcome [13]: inactive

CCCc1nc2c(C)cc(-c3nc4ccccc4n3C)cc2n1Cc1ccc(-c2ccccc2C(=O)O)cc1
Potency [3]: 13.9 µM (active)
outcome [4]: inactive
outcome [5]: inactive
outcome [7]: inactive
Potency [2]: inactive
outcome [13]: inactive

Cc1cc2c(C(C)C)c(O)c(O)c(C=O)c2c(O)c1-c1c(C)cc2c(C(C)C)c(O)c(O)c(C=O)c2c1O
Potency [3]: 2 µM (active)
Potency [15]: 35.5 µM (active)
Potency [16]: inactive
outcome [7]: inactive
outcome [8]: inactive
Potency [2]: 23.4 µM (active)
Potency [9]: 3.98 µM (active)
outcome [11]: inactive
outcome [13]: inactive
Potency [19]: 3.16 µM (active) and 28.2 µM (active)
Potency [14]: 22.4 µM (active)

Cc1ccc(N(CC2=NCCN2)c2cccc(O)c2)cc1
outcome [18]: inactive
Potency [6]: inactive
outcome [7]: inactive
outcome [8]: inactive
Potency [2]: inactive
Potency [9]: inactive
outcome [10]: inactive
outcome [11]: inactive
Potency [12]: inactive
outcome [13]: inactive

O=NN(CCCl)C(=O)NCCCl
outcome [18]: inactive
Potency [6]: inactive
outcome [7]: inactive
outcome [8]: inactive
Potency [2]: inactive
Potency [9]: inactive
outcome [10]: inactive
outcome [11]: inactive
Potency [12]: inactive
outcome [13]: inactive
Potency [14]: inactive

NCCCC(N)(C(=O)O)C(F)F (configuration not stated)
outcome [18]: inactive
Potency [6]: inactive
outcome [7]: inactive
outcome [8]: inactive
Potency [2]: inactive
Potency [9]: inactive
outcome [10]: inactive
outcome [11]: inactive
Potency [12]: inactive
outcome [13]: inactive
Potency [14]: inactive

CCOc1ccn(-c2ccc(F)cc2)c(=O)c1C(=O)Nc1ccc(Oc2ccnc(N)c2Cl)c(F)c1
Potency [1]: inactive
Potency [2]: inactive

Cc1cnc(Nc2ccc(OCCN3CCCC3)cc2)nc1Nc1cccc(S(=O)(=O)NC(C)(C)C)c1
Potency [1]: inactive
Potency [2]: 5.23 µM (active)

N[C@@H]1CONC1=O
outcome [18]: inactive
Potency [6]: inactive
outcome [7]: inactive
outcome [8]: inactive
Potency [2]: inactive
Potency [9]: inactive
outcome [10]: inactive
outcome [11]: inactive
Potency [12]: inactive
outcome [13]: inactive
Potency [14]: inactive
